According to publication PMC7862700, “An all-to-all approach to the identification of sequence-specific readers for epigenetic DNA modifications on cytosine”:

What was measured:
Test in all cases: DAPPL (digital affinity profiling via proximity ligation, sequencing); 10 mM Tris-HCl pH 7.5, 50 mM NaCl, 1 mM DTT, 4% glycerol, room temperature, 30 min; GST-TFs on glutathione beads, 16-mer random dsDNA library, 0.1% formaldehyde crosslink after washing; high values mean tight binding
FEV = molecular target: T1, FEV (Homo sapiens, UniProt Q99581 1-238); conditions: protein: recombinant; tags: N-terminal GST; dsDNA, one strand shown
T1 sequence: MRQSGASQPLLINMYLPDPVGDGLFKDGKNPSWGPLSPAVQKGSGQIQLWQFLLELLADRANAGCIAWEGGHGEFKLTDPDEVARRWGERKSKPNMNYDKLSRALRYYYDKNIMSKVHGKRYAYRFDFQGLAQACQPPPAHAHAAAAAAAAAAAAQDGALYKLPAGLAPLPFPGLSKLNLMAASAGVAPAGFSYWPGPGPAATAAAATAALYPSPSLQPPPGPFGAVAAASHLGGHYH
In short: (§1)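 GST fusions of human transcription factors were expressed in yeast and captured with glutathione beads. Once given DNA barcodes and pooled alongside a tag-only sample, they were incubated for 30 min at room temperature with 200 nmole of a random double-stranded 16-mer DNA library in Tris/NaCl/DTT/glycerol buffer, then washed, crosslinked (0.1% formaldehyde), proximity-ligated, PCR-amplified and sequenced on an Illumina NextSeq500. The binding signal of each hexamer is its read frequency for a factor divided by its frequency for the tag-only sample.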

ETV5 = ETV5 (Homo sapiens, UniProt P41161 1-510); conditions: protein: recombinant; tags: N-terminal GST; dsDNA, one strand shown
Sequence of ETV5 (P41161 whole entry): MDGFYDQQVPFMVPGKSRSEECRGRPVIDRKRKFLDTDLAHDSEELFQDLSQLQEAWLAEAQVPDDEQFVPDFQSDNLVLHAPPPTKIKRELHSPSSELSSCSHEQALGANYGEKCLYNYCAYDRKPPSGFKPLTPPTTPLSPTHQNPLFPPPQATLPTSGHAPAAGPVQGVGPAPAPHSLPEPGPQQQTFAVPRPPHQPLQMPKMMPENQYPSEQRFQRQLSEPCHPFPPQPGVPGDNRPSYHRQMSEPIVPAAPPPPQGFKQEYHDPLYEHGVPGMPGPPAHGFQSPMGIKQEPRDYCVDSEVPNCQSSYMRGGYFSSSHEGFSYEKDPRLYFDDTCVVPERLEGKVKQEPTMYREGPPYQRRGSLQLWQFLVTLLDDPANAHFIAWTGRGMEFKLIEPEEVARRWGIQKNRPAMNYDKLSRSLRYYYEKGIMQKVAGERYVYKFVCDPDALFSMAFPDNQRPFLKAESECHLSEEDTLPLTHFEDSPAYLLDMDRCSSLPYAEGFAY
In short: as §1

HSF1 = HSF1 (Homo sapiens, UniProt Q00613 1-529); conditions: protein: recombinant; tags: N-terminal GST; chain copies: 3; dsDNA, one strand shown
Sequence of HSF1 (Q00613 whole entry): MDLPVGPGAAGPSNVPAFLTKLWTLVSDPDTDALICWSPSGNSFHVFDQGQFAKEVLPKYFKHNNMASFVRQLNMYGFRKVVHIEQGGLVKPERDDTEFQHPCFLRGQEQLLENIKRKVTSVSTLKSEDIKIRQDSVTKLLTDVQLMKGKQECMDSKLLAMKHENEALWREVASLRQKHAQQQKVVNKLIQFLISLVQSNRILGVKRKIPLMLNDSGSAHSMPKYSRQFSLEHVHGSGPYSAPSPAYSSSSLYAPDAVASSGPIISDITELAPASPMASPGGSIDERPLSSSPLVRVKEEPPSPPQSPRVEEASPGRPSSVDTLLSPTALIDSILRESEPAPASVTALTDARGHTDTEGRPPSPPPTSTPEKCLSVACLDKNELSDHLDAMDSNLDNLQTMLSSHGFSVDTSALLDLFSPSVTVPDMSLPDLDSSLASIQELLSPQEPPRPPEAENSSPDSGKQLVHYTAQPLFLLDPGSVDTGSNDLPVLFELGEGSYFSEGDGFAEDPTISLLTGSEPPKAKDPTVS
In short: as §1

SPIC = molecular target: T2, SPIC (Homo sapiens, UniProt Q8N5J4 1-248); conditions: protein: recombinant; tags: N-terminal GST; dsDNA, one strand shown
T2 sequence: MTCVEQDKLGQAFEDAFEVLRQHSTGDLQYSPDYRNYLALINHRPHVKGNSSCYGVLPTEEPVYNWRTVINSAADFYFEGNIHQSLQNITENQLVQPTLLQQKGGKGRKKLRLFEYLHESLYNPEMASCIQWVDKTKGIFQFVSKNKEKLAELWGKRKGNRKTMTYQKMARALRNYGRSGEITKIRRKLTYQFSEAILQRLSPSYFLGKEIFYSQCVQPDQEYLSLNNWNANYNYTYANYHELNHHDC
In short: as §1

ELF4 = ELF4 (Homo sapiens, UniProt Q99607 1-663); conditions: protein: recombinant; tags: N-terminal GST; dsDNA, one strand shown
Sequence of ELF4 (Q99607 whole entry): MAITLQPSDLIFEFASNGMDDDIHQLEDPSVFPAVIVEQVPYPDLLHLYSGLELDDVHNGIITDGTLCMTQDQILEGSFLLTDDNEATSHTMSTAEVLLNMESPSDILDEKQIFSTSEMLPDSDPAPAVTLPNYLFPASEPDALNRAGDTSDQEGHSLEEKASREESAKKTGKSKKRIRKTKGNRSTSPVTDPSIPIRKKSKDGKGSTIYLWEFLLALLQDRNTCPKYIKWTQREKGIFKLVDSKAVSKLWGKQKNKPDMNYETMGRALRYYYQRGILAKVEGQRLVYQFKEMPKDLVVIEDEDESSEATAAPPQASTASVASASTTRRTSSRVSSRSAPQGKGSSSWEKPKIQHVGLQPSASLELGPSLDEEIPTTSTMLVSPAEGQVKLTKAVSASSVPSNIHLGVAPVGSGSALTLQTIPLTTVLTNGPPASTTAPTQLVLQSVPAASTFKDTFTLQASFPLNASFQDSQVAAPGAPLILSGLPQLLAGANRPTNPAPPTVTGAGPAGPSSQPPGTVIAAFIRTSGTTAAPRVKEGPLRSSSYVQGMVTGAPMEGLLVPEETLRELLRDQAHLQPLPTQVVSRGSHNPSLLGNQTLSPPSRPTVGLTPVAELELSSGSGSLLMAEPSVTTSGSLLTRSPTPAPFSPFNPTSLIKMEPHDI
In short: as §1

ELK4 = molecular target: T3, ELK4 (Homo sapiens, UniProt P28324-2 1-405); conditions: protein: recombinant; tags: N-terminal GST; dsDNA, one strand shown
T3 sequence: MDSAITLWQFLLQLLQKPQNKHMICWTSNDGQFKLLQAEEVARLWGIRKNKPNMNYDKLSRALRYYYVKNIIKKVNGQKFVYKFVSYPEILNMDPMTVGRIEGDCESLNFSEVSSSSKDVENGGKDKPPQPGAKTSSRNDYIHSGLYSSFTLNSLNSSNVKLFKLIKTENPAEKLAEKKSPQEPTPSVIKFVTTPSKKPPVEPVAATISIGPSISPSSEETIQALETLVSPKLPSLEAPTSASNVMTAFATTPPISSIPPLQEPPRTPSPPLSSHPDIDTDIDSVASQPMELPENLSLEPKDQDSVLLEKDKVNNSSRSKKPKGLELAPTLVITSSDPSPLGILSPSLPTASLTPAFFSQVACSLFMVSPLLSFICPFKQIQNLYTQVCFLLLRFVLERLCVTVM
In short: as §1

ETV2 = molecular target: T4, ETV2 (Homo sapiens, UniProt O00321 1-342); conditions: protein: recombinant; tags: N-terminal GST; dsDNA, one strand shown
T4 sequence: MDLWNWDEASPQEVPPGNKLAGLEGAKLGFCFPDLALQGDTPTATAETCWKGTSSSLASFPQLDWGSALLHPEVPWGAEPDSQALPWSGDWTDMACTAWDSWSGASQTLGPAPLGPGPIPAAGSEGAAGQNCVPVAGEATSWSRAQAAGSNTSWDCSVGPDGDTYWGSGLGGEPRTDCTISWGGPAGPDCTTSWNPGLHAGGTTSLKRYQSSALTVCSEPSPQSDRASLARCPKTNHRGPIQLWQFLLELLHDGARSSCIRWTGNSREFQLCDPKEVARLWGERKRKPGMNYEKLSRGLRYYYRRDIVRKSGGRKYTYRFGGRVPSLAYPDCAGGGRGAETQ
In short: as §1

ELF3 = molecular target: T5, ELF3 (Homo sapiens, UniProt P78545 1-371); conditions: protein: recombinant; tags: N-terminal GST; dsDNA, one strand shown
T5 sequence: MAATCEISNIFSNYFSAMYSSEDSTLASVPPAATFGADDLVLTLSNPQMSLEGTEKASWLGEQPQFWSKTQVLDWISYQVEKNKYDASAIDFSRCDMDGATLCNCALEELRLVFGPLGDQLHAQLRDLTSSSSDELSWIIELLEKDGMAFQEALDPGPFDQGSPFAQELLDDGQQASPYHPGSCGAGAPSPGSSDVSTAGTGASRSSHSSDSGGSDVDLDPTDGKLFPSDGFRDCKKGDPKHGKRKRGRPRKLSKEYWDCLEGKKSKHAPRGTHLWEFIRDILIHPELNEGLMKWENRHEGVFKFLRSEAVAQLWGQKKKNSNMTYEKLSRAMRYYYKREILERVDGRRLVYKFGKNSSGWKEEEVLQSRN
In short: as §1

CRX = CRX (Homo sapiens, UniProt O43186 1-299); conditions: protein: recombinant; tags: N-terminal GST; dsDNA, one strand shown
Sequence of CRX (O43186 whole entry): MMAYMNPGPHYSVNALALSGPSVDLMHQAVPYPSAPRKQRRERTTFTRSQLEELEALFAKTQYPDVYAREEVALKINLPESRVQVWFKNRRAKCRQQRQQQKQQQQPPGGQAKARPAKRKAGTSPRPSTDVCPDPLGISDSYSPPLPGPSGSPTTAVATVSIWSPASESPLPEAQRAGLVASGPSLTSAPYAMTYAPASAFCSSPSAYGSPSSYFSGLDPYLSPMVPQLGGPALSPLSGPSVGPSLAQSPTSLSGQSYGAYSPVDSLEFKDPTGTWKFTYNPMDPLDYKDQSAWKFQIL
In short: as §1

ETV1 = ETV1 (Homo sapiens, UniProt P50549 1-477); conditions: protein: recombinant; tags: N-terminal GST; dsDNA, one strand shown
Sequence of ETV1 (P50549 whole entry): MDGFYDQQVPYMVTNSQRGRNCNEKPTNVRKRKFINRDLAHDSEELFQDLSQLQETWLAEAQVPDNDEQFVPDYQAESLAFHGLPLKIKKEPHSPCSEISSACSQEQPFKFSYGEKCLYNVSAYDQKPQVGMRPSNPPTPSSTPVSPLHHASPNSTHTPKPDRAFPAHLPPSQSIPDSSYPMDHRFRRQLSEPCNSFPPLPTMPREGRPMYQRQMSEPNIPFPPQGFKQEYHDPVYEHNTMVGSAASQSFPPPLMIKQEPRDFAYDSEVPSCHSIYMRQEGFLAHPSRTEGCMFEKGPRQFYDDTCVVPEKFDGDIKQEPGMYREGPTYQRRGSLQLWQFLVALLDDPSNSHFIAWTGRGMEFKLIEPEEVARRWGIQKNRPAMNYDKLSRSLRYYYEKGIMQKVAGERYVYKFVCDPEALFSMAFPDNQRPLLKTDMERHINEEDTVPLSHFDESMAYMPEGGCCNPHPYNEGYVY
In short: as §1

In the case of TTCGTA, the binding signal (FEV) is reported as 1.3 fold enrichment (6-mer frequency, TF over GST control), the binding signal (ETV5) is reported as 1.42 fold enrichment (6-mer frequency, TF over GST control) and the binding signal (HSF1) is reported as 1.33 fold enrichment (6-mer frequency, TF over GST control). The binding signal (SPIC) was 1.42 fold enrichment (6-mer frequency, TF over GST control), the binding signal (ELF4) was 1.39 fold enrichment (6-mer frequency, TF over GST control) and the binding signal (ELK4) was 1.21 fold enrichment (6-mer frequency, TF over GST control). For the same sequence, the binding signal (ETV2) was 1.37 fold enrichment (6-mer frequency, TF over GST control), the binding signal (ELF3) was 1.53 fold enrichment (6-mer frequency, TF over GST control) and the binding signal (CRX) was 1.52 fold enrichment (6-mer frequency, TF over GST control). For the same sequence, the binding signal (ETV1) was 1.25 fold enrichment (6-mer frequency, TF over GST control).
